Records with an inconclusive call do not appear. Active and inactive are the calls of the source.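 The calls were made as follows, unless noted: active = viability loss from added drug above about 55%, and viability with drug at most 40%, in both replicates (limit read from the data, passing the limit was not always enough); inconclusive = both conditions met in only one replicate; inactive = neither replicate meets both conditions.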

Results on five compounds are retold here after PubChem BioAssay.

Assay [1] can be described thus: reducers of endogenous Her2 protein level, primary screen, SKBR3 breast tumor cells, AlphaScreen, ATP viability (AID 461;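 active = Her2 level under about 52% in both replicate screens, with viability over 70% of control, limit read from the data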;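 as to Her2 level: lower value means less Her2 protein in the cells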;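 as to viability: percent of carrier control wells set as 100% viability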). To be noted: 18-24 h, measured here: SKBR3 viability, ATP luminescence, at 10 µM.
The target in assay [2] is Receptor tyrosine-protein kinase erbB-2 (Homo sapiens) (UniProt P04626). Described as above. Conditions: 18-24 h, at 10 µM, stronger effect = lower value.
Receptor tyrosine-protein kinase erbB-2 (Homo sapiens), sequence (P04626 whole entry, looked up): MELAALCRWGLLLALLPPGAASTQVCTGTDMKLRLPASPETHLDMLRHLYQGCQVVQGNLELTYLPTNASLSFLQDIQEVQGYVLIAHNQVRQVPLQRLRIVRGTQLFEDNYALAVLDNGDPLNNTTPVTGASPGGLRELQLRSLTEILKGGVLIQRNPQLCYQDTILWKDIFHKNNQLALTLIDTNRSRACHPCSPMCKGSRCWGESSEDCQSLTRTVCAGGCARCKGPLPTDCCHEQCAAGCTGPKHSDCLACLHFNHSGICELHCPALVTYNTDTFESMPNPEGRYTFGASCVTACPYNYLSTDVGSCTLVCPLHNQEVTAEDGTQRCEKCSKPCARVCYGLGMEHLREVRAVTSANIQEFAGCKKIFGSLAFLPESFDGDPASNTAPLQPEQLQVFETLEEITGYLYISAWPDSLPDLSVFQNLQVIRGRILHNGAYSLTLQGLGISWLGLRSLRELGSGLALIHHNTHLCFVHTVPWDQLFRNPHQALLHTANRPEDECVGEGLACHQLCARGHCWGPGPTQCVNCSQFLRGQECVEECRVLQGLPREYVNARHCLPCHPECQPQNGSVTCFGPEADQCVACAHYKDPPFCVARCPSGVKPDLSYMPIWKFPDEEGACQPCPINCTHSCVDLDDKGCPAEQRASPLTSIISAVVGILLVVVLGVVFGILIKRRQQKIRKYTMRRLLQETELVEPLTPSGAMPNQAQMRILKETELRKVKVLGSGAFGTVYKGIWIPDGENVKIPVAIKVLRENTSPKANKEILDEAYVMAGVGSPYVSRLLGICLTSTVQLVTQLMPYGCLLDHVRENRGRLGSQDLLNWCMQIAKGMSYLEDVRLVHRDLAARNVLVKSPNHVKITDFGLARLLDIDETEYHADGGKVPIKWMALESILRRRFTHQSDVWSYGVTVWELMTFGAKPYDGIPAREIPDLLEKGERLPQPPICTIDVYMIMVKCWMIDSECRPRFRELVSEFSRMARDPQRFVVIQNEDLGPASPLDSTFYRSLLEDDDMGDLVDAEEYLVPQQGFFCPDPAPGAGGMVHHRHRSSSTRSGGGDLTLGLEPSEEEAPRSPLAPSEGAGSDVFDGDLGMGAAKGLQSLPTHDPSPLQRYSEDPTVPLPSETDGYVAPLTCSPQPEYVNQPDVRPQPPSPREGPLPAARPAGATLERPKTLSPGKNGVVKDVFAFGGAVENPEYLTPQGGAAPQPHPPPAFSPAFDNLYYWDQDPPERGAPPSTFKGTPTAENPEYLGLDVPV
Assay [3] in a line: SK-BR-3 cell growth inhibitors, pilot screen, 24 h, human (AID 572;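 active = viability at or below 10% of carrier control in both of two separate runs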;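 also: compound exposure lasted between 18 and 24 h rather than exactly 24 h; 100% = carrier-treated control wells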). Conditions: SK-BR-3 viability, CellTiter-Glo luminescence, at 10 µM, stronger effect = lower value. In general terms: In ATP-based viability assays light output follows the ATP content of the culture.
Assay [4] in a line: HUVEC growth inhibition – cell-based, human, primary screen (AID 575;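 active = viability at or below 30% in both replicate assays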;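 also: 100% = median of untreated cell wells with 0.1% DMSO on each plate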). To be noted: HUVEC proliferation, CellTiter-Glo luminescence, 72 h; at 10 µM; stronger effect = lower value.
A short description of assay [5]: growth inhibitors of H69AR lung tumor, primary screen, human, duplicate replicates (AID 580;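 active = viability at or under a set limit in both replicates, limit being median viability minus 3 SD, cut at about 48% in these data, passing the limit was not always enough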;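 also: 100% = mean luminescence of untreated wells and 0% = no signal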). Conditions: H69AR lung tumor cells viability, ATP luminescence, 72 h; at 10 µM; stronger effect = lower value.
Assay [6] can be described thus: reversal of MRP1-mediated doxorubicin resistance, pilot screen, H69AR cells, doxorubicin co-treatment (AID 601). Conditions: CellTiter-Glo, 72 h, at 10 µM; for differential viability (reversal): stronger effect = higher value.
Assay [7] in a line: 384-well plate pilot, post-Golgi transport modulator project, inhibition of yeast transport mutant growth (AID 636; in the data active = inhibition above about 31%). Conditions: absorbance 615 nm, about 18 h, stronger effect = higher value.
Assay [8] in a line: growth suppression of yeast trafficking mutant, preliminary HTS, modulators of trafficking downstream of Golgi apparatus project, 1536-format plate, OD 615 nm (AID 637; in the data active = inhibition above about 30%). To be noted: yeast transport mutant growth, absorbance 615 nm, 18 h; stronger effect = higher value.
The nature of assay [9]: OD615 S. cerevisiae growth inhibition, permissive medium, pilot counter-assay, permissive growth control for S. cerevisiae lifespan shortening project (AID 705;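 active = growth inhibition above 25% in both replicates, a cutoff set 3 SD above the mean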). Conditions: OD615, 24 h, at 10 µM, stronger effect = higher value.
Assay [10] is described as follows: Restrictive medium S. cerevisiae growth inhibition, OD615, pilot screen of yeast lifespan reduction project, restrictive growth control (AID 706;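 active = growth inhibition above a set limit, 3 SD over mean compound inhibition, in both replicates, cut at about 43% in these data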;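 also: modified DeaD lifespan yeast strain shifted to restrictive glucose medium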). Conditions: OD615, 48 h, at 10 µM, stronger effect = higher value.
The nature of assay [11]: viability gain of MRP-1-high H69AR cells under doxorubicin, pilot screen, MRP-1 activator project, CellTiter-Glo, duplicate (AID 807;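 active = viability increase at or above a cutoff of the median across tested compounds plus 3 SD, cut at about 8.5% in these data, passing the limit was not always enough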;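 also: compound pretreatment 18-22 h then 72 h combined with doxorubicin; 0% = doxorubicin alone and 100% = vehicle without doxorubicin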). To be noted: H69AR viability with doxorubicin, CellTiter-Glo luminescence; at 10 µM; stronger effect = higher value.
Assay [12] is described as follows: growth suppression of beta-catenin knockout HCT116, pilot screen, human colon tumor cells (AID 823;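 active = cell viability at or below a set limit in both duplicate runs, the limit being the all-compound median minus 4 SD, cut at about 23% in these data, passing the limit was not always enough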;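 also: 0% = wells killed by 20 µM Hyamine and 100% = untreated DMSO cell wells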). Conditions: CellTiter-Glo, 60 h, at 10 µM, stronger effect = lower value.
A short description of assay [13]: growth suppression of PTEN-deleted HCT116, pilot screen, cell-based, HCT116 clonal line, CellTiter-Glo (AID 824;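 active = viability at or below 27.92% in each of two runs, the all-compound median minus 4 SD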;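 also: 0% = 20 µM Hyamine control and 100% = vehicle cell control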). Conditions: 60 h, at 10 µM, stronger effect = lower value.
A short description of assay [14]: inhibitors of the yeast RAM network, pilot screen, dse1pr::URA3 reporter, 5-FOA selection (AID 869;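 active = inhibition over a set limit, the all-compound mean plus 3 SD, in both replicate runs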;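 also: 0% = DMSO wells with no growth and 100% = 10 µM 1-NA-PP1 with full growth; RAM network block rescues cells from 5-FOA so hits raise OD615 growth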). To be noted: S. cerevisiae dse1pr::URA3 5-FOA growth, OD615, 2 d; at 10 µM; stronger effect = higher value; strain carries analog-sensitive mutant Cbk1 kinase.
A short description of assay [15]: RAM signaling pathway blockade in yeast – S. cerevisiae, Pdr1DBD-CYC8 efflux-inhibited sensitized strain, primary screen (AID 1298;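 active = RAM network inhibition above 8.4% in each of two replicates, 3 SD over the compound average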;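 also: 0% = DMSO untreated cells without growth and 100% = 10 µM 1-NA-PP1 full growth; higher means more yeast growth rescued from 5-FOA killing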). Conditions: S. cerevisiae cbk1-as DSE1-URA3 strain, 5-FOA growth OD615, 2 d; at 50 µM; stronger effect = higher value.
The mark [16] stands for this setting: H69AR cells + 2 uM doxorubicin, measured here: viability with 2 uM doxorubicin, stronger effect = lower value.
[17] abbreviates: H69AR cells, compound alone cytotoxicity.

For the compound `COc1ccc(C(=O)c2ccc(OC)c(N)c2)cc1N`, the viability in [1] was 119%; in assay [3] it was 119% (inactive); in [4], 49% (inactive); in assay [5], 16.9% (active); in [6] (setting [16]) it was 63.2%; in assay [6] (setting [17]) it was 16.9%. The viability in assay [12] was 15.2% (active); in assay [13], 17% (active). Moreover, the Her2 level in assay [2] was 86% (inactive). The differential viability (reversal) in assay [6] (H69AR cells + 2 uM doxorubicin) was -46.3% (inactive). Further, the inhibition in assay [7] was 1.3% (inactive); in assay [8], -1.31% (inactive); in assay [14] it was 2.53% (inactive). Also, the growth inhibition in [9] is -20% (inactive); in assay [10] it was -17.8% (inactive). Further, in [11], the viability increase is -6.12% (inactive). In assay [15], the RAM network inhibition was 2.22% (inactive).

For `Cc1nc2ccccc2c2oc(C(=O)N3CCC(N4CCCCC4)CC3)cc12`, the viability is 102% in assay [1]; 102% (inactive) in assay [3]; 75.7% (inactive) in assay [4]; 87.4% (inactive) in [5]; 78.1% in assay [6] (setting [16]); 87.4% in assay [6] (setting [17]). Moreover, the viability is 83.9% (inactive) in assay [12] and 79.6% (inactive) in assay [13]. In addition, the Her2 level in assay [2] is 104% (inactive). Moreover, the differential viability (reversal) in [6] (H69AR cells + 2 uM doxorubicin) is 9.3% (inactive). The inhibition in assay [7] is -2.82% (inactive); in [8], 0.17% (inactive); in assay [14], 0.43% (inactive). Further, the growth inhibition was -9.32% (inactive) in assay [9] and -4.43% (inactive) in [10]. Besides, in [11], the viability increase was -4.92% (inactive). Further, in assay [15], the RAM network inhibition was 4.3% (inactive).

Regarding `COc1ccc(CNC(=O)c2nnn(Cc3ccc(OC)cc3)c2N)cc1`, the viability was 89.5% in assay [1]; 89.5% (inactive) in assay [3]; 77.5% (inactive) in assay [4]; 86.5% (inactive) in [5]; 88.3% in assay [6] (setting [16]); 86.5% in [6] (setting [17]). The viability in [12] is 91% (inactive); in assay [13], 85.4% (inactive). The Her2 level in assay [2] is 101% (inactive). The differential viability (reversal) in assay [6] (H69AR cells + 2 uM doxorubicin) was -1.82% (inactive). The inhibition was -2.69% (inactive) in assay [7], 3.17% (inactive) in [8] and 1.69% (inactive) in assay [14]. The growth inhibition in [9] is -3.35% (inactive); in assay [10], -1.51% (inactive). Moreover, in assay [11], the viability increase was -3.08% (inactive). Besides, in assay [15], the RAM network inhibition is 2.66% (inactive).

Take `CN(C1CCCCC1)S(=O)(=O)c1ccc(S(=O)(=O)N2CCN(CCC#N)CC2)cc1`: the viability in [1] is 89.5%; in [3], 89.5% (inactive); in [4], 98.5% (inactive); in assay [5], 103% (inactive); in [6] (setting [16]) it was 74.8%; in assay [6] (setting [17]) it was 103%. In addition, the viability in assay [12] is 97.2% (inactive); in [13], 91.5% (inactive). Also, the Her2 level in [2] was 92.5% (inactive). For the same compound, the differential viability (reversal) in assay [6] (H69AR cells + 2 uM doxorubicin) was 27.9% (inactive). Moreover, the inhibition was -2.27% (inactive) in assay [7], 4.26% (inactive) in assay [8] and 0.805% (inactive) in [14]. Besides, the figures for the growth inhibition in assay [9] and in assay [10] were -11.3% (inactive) and -3.55% (inactive), respectively. Also, in assay [11], the viability increase was -1.47% (inactive). Moreover, in assay [15], the RAM network inhibition was 1.41% (inactive).

Regarding `CC(CCc1ccco1)NC(=O)Cn1ncc2c1-c1ccccc1OC2` (stereo not given), the viability is 93% in assay [1]; 93% (inactive) in [3]; 90.8% (inactive) in assay [4]; 92.9% (inactive) in assay [5]; 81% in assay [6] (setting [16]); 92.9% in assay [6] (setting [17]). Moreover, the values for the viability in assay [12] and in assay [13] were 101% (inactive) and 91.3% (inactive), respectively. The Her2 level in assay [2] was 90% (inactive). In addition, the differential viability (reversal) in assay [6] (H69AR cells + 2 uM doxorubicin) was 11.9% (inactive). For the same compound, the inhibition in assay [7] was -2.4% (inactive); in assay [8], -0.66% (inactive); in assay [14] it was 1.11% (inactive). In addition, the growth inhibition in [9] was -5.12% (inactive); in assay [10] it was -19% (inactive). Also, in [11], the viability increase is -4.45% (inactive). Also, the RAM network inhibition in assay [15] was 7.86% (inactive).

Broadly, the viability is a read-out of living cells in per cent, often relative to untreated cells. By inhibition is commonly meant the relative decrease from the control value, in per cent.
